# Hit rate of the full screen: of about 69,000 compounds, about 1,000 (1.4%) showed an effect of 50% or more. Many of the other results were omitted from the sample, so strong results are more common in it than they were.
# System: Leishmania donovani
# Assay: Leishmania intramacrophage assay
# Assay type: functional, organism-based
# Parameters: scale not given: in the data most compounds retested in dose-response had high values
smiles,measurement,setting,value
CCOC(=O)C1(Cc2ccc(Cl)cc2)CCN(Cc2ncc[nH]2)CC1,Percent Effect,"30.3 µM, […]",14.14%
CNc1ncc(CN(C)C(=O)c2ccccc2C2CCNC2)cn1 (configuration not stated),Percent Effect,"30.3 µM, […]",-3.65%
N#Cc1c(Cl)nsc1NCc1ccc(N2CCCC(C(N)=O)C2)cc1 (configuration not stated),Percent Effect,"30.3 µM, […]",27.85%
Cc1ncsc1C(=O)NCc1ccnc(OCC(F)(F)F)c1,Percent Effect,30 µM,34.79%
O=S(=O)(NCc1cccnc1OC1CCCC1)N1CCCCC1,Percent Effect,"30.3 µM, […]",-4.69%
CC(O)CNC(=O)NCc1cccnc1OC1CCCC1 (configuration not stated),Percent Effect,"30 µM, 30.03 µM",16.57%
CN(C)c1ncccc1CNc1snc(Cl)c1C#N,Percent Effect,"30.3 µM, […]",-27.87%
COc1ncccc1CNc1snc(Cl)c1C#N,Percent Effect,"30.3 µM, […]",30.49%
N#Cc1c(Cl)nsc1NCc1ccnc(OCC(F)(F)F)c1,Percent Effect,"30.3 µM, […]",96.62%
N#Cc1c(Cl)nsc1NCc1ccc(N2CCC(CO)CC2)cc1,Percent Effect,"30.3 µM, […]",13.7%
Cc1n[nH]cc1CNCc1ccnc(OCC(F)(F)F)c1.Cl,Percent Effect,"30.3 µM, […]",28.01%
N#Cc1c(Cl)nsc1NCc1cccnc1OCC(F)(F)F,Percent Effect,"30.3 µM, […]",71.75%
N#Cc1c(Cl)nsc1NCc1cccnc1OC1CCCC1,Percent Effect,"30.3 µM, […]",98.68%
N#Cc1c(Cl)nsc1NCc1ccc(N2CCSCC2)cc1,Percent Effect,"30.3 µM, […]",88.25%
COc1ncc(-c2ccc(NC(C)=O)cc2)c(OC)n1,Percent Effect,"30.3 µM, […]",5.344%
CCOCC1CN(C(=O)C2CCOCC2)Cc2cnn(C)c21 (configuration not stated),Percent Effect,"30.3 µM, […]",-4.533%
COCCN1C[C@@H]2[C@@H](OC)CCN(Cc3cccs3)[C@@H]2C1.O=C(O)C(F)(F)F.O=C(O)C(F)(F)F,Percent Effect,"30.3 µM, […]",25.04%
NC(=O)Cn1cc(NC(=O)N2CCSCC2)cn1,Percent Effect,30 µM,-2.179%
CCOc1ccc2nc(NC(=O)c3c(C(=O)O)cnn3C)sc2c1,Percent Effect,"30.3 µM, […]",4.578%
Cc1c(Cl)ccc2ccc(NC(CO)CO)nc12,Percent Effect,"30.3 µM, […]",6.475%
CC(NC(=O)Cn1cc(C(N)=O)c(-c2ccccc2)n1)C1CC1 (configuration not stated),Percent Effect,"30.3 µM, […]",12.7%
CC(C)(N)C(=O)N1CCCC(C(=O)c2ccc(C(C)(C)C)cc2)C1 (configuration not stated),Percent Effect,"30.3 µM, […]",91.24%
CC(C)(C)c1ccc(C(=O)C2CCCN(C(=O)CNS(C)(=O)=O)C2)cc1 (configuration not stated),Percent Effect,"30.3 µM, […]",1.067%
CC(=O)NCC(=O)N1CCCC(C(=O)c2ccc(C(C)(C)C)cc2)C1 (configuration not stated),Percent Effect,"30.3 µM, […]",16.87%
Cc1cc(COC(=O)[C@@H]2Cc3ccccc3CN2S(C)(=O)=O)no1,Percent Effect,"30.3 µM, […]",12.34%
Cc1nccc(NCc2cncc3c2CCN(CC2CC2)C3)n1.Cl.Cl,Percent Effect,"30.3 µM, […]",25.61%
Cc1nccc(NCc2cncc3c2CCN(CCN(C)C)C3)n1,Percent Effect,"30.3 µM, […]",29.74%
Cc1nccc(NCc2cncc3c2CCN(CC2CCOC2)C3)n1.Cl.Cl (configuration not stated),Percent Effect,"30.3 µM, […]",55.7%
Cc1nc(NC2(CN3CCCCC3)CCCCC2)c2cnn(C)c2n1,Percent Effect,"30.3 µM, […]",21.44%
CCOC(=O)CC1(Nc2nc(C)nc3c2cnn3C)CCCCC1,Percent Effect,"30.3 µM, […]",50.84%
COCC1(Nc2nc(C)nc3c2cnn3C)CCCC1,Percent Effect,"30.3 µM, […]",32.37%
CCOc1ccccc1C1=CCN(C(=O)C2CCN(C)C(=O)C2)CC1 (configuration not stated),Percent Effect,30 µM,-1.516%
O=C1CC(NCc2cccc(O)c2)CN1CCc1cccc(Cl)c1 (configuration not stated),Percent Effect,"30.3 µM, […]",24.84%
Cc1nnc(NC(=O)C2CSCN2C(=O)C2CCCC2)s1 (configuration not stated),Percent Effect,"30.3 µM, […]",-31.76%
O=C(c1cc(-c2ccn(CC3CC3)n2)n2ccccc12)N1CCCO1,Percent Effect,"30.3 µM, […]",27.45%
O=C(O)c1cc(-c2ccn(CC3CC3)n2)n2ccccc12,Percent Effect,"30.3 µM, […]",20%
O=C(c1cc(-c2ccn(CC3CC3)n2)n2ccccc12)N1CCOCC1,Percent Effect,"30.3 µM, […]",88.37%
O=C(c1ccc(NCc2ccco2)nc1)N1CCc2ccccc21,Percent Effect,"30.3 µM, […]",-1.41%
Fc1ccc2[nH]c3c(c2c1)CCN1C(c2ccncc2)N2CCC31CC2 (configuration not stated),Percent Effect,"30.3 µM, […]",86.05%
CC(=O)NC1CCCc2c1[nH]c1ccc(F)cc21 (configuration not stated),Percent Effect,"30.3 µM, […]",4.787%
Fc1ccc2[nH]c3c(c2c1)CCN1C(c2ccccn2)N2CCC31CC2 (configuration not stated),Percent Effect,"30.3 µM, […]",22.17%
O=C(OCc1ccccc1)N1CC[C@H]2CC(CO)O[C@@H]2C1 (some centres not stated),Percent Effect,"30.3 µM, […]",-47.27%
CN1CCC(n2nc(Cc3cccc(Cl)c3)nc2Cn2ccnc2)CC1,Percent Effect,"30.3 µM, […]",15.54%
Cc1noc(C)c1CCCNC(=O)C1CCN(C(=O)C2CC2)CC1,Percent Effect,"30.3 µM, […]",-2.423%
CC(C)Cc1noc(C2CCCN(C(=O)CCc3cnn(C)c3)C2)n1 (configuration not stated),Percent Effect,"30.3 µM, […]",5.747%
CCCN1CCC(NC(=O)Nc2ccc(OC)c(OC)c2)CC1,Percent Effect,"30.3 µM, […]",8.2%
CCCN1CCC(Nc2cc(-c3ccccc3)ccc2OC)CC1,Percent Effect,"30.3 µM, […]",94.4%
CCCN1CCC(NC(=O)c2csc(C)c2-c2ccccc2)CC1,Percent Effect,"30.3 µM, […]",11.13%
Cc1ccc(C2CCCN(C(=O)c3cnn(C)c3)C2)nc1 (configuration not stated),Percent Effect,"30.3 µM, […]",-15.16%
O=C(c1cc(Cl)ccc1F)N1CCCC1Cn1cccn1 (configuration not stated),Percent Effect,30 µM,-22.81%
COc1cc(NCc2ccncc2)c(-c2nn[nH]n2)cc1OC,Percent Effect,"30.3 µM, […]",-13.14%
COCCN1C(=O)CCC12CCN(C(=O)CNC(C)=O)CC2,Percent Effect,"30.3 µM, […]",21.99%
COc1cc(-c2cc(C3CCOC3)c(C#N)c(N)n2)ccc1O (configuration not stated),Percent Effect,"30.3 µM, […]",14.88%
COCC(=O)NCc1cnc(C)nc1-c1cn(C)c2ccc(OC)cc12,Percent Effect,"30.3 µM, […]",7.699%
COc1ccc2c(c1)c(-c1nc(N(C)C)ncc1CN)cn2C,Percent Effect,"30.3 µM, […]",97.85%
COc1ccc2c(c1)c(-c1nc(C)ncc1CN)cn2C,Percent Effect,"30.3 µM, […]",49%
Cc1ccccc1C(C)NC(=O)CN1CCN(Cc2ccc(Br)s2)CC1 (configuration not stated),Percent Effect,"30.3 µM, […]",-13.55%
CCn1cc(NC(=O)NCc2ccc3c(c2)OCO3)cn1,Percent Effect,30 µM,18.35%
Cc1ncsc1CN1C[C@@H]2COC[C@]2(C(=O)NC2CC(F)(F)C2)C1.O=C(O)C(F)(F)F,Percent Effect,"30.3 µM, […]",30.87%
O=C(NC1CC(F)(F)C1)[C@]12COC[C@H]1CN(Cc1ccsc1)C2,Percent Effect,"30.3 µM, […]",55.66%
O=C(NC1CC(F)(F)C1)[C@]12COC[C@H]1CN(Cc1ccccc1)C2.O=C(O)C(F)(F)F,Percent Effect,"30.3 µM, […]",18.84%
CNS(=O)(=O)c1cccc(C(C)NCc2ccc(C)c(C)c2)c1 (configuration not stated),Percent Effect,"30.3 µM, […]",17.01%
CN(C)C(=O)N1CC2(CCNCC2)c2cc(Cl)ccc21.Cl,Percent Effect,"30.3 µM, […]",-49.76%
C[C@@H](N)C(=O)N1CC2(CCNCC2)c2cc(Cl)ccc21.Cl.Cl,Percent Effect,"30.3 µM, […]",18.29%
Cl.Cl.O=C([C@H]1CCCN1)N1CC2(CCNCC2)c2cc(Cl)ccc21,Percent Effect,"30.3 µM, […]",35.2%
CCOC(=O)N1CC2(CCNCC2)c2cc(Cl)ccc21.Cl,Percent Effect,"30.3 µM, […]",67.51%
Cl.Cl.O=C([C@@H]1CSCN1)N1CC2(CCNCC2)c2cc(Cl)ccc21,Percent Effect,"30.3 µM, […]",30.82%
Cc1ccc2c(c1)C1(CCNCC1)CN2C(=O)C(C)C,Percent Effect,"30.3 µM, […]",17.68%
Cl.O=C(c1ccccc1F)N1CC2(CCNCC2)c2cc(Cl)ccc21,Percent Effect,"30.3 µM, […]",46.46%
CC(C)C[C@H](N)C(=O)N1CC2(CCNCC2)c2cc(Cl)ccc21.Cl.Cl,Percent Effect,"30.3 µM, […]",94.41%
CCc1noc(C)c1C(=O)N(C)Cc1ncc(C)c(OC)c1C,Percent Effect,"30 µM, 30.03 µM",17.33%
CN(CCCC#N)C1CCCN(Cc2noc(C3CC3)n2)C1 (configuration not stated),Percent Effect,"30 µM, 30.03 µM",35.66%
Cc1cccnc1CC(C)N(C)C(=O)c1cccs1 (configuration not stated),Percent Effect,"30.3 µM, […]",22.03%
CNC(=O)c1cnc(/C=C/c2cc(OC)c(O)c(OC)c2)s1,Percent Effect,"30.3 µM, […]",3.705%
CCn1cc(NC(=O)C(C)n2ncc(Cl)c2C)c(C(=O)NCC(C)C)n1 (configuration not stated),Percent Effect,"30.3 µM, […]",23.51%
CC(Oc1ccc2c(c1)OCO2)C(=O)N1CCC(N2CCCC2)CC1 (configuration not stated),Percent Effect,"30.3 µM, […]",30.73%
CCN(Cc1nonc1C)C(=O)c1ccc(Br)o1,Percent Effect,"30.3 µM, […]",25.68%
O=C(O)C(F)(F)F.O=C1[C@H]2CN(CC3CCOCC3)C[C@H]2CN1Cc1cccc(F)c1,Percent Effect,"30.3 µM, […]",2.876%
CN1CCC2(CCCN(c3nccc(C(F)(F)F)n3)C2)CC1.O=C(O)C(F)(F)F,Percent Effect,"30.3 µM, […]",21.14%
O=C(O)C(F)(F)F.O=C(O)C(F)(F)F.c1cnc(N2CCCC3(CCN(c4ncccn4)C3)C2)nc1 (configuration not stated),Percent Effect,"30.3 µM, […]",12.64%
CC(C)N1CCC2(CCCN(c3nccc(C(F)(F)F)n3)C2)CC1.O=C(O)C(F)(F)F,Percent Effect,"30.3 µM, […]",54.65%
O=C(c1ccccc1OCC1CC1)N1CCCC(n2ccnc2)C1 (configuration not stated),Percent Effect,"30 µM, 30.03 µM",5.028%
Cc1cc(C)n(-c2nc(NCCCO)c3c4c(sc3n2)CCCC4)n1,Percent Effect,"30.3 µM, […]",97.76%
Cc1cc(C)n(C2=NC(NCCC(C)C)c3c(sc4c3CCCC4)N2)n1 (configuration not stated),Percent Effect,"30.3 µM, […]",29.71%
Cc1nc(CN2CCCC2C(=O)OCc2ccccc2)oc1C (configuration not stated),Percent Effect,"30.3 µM, […]",0.6047%
c1ccc(-c2noc(CN3CCC(c4ccn[nH]4)CC3)n2)cc1,Percent Effect,"30 µM, 30.03 µM",52.27%
CC1COCCN1Cc1nc(-c2ccc(F)cc2)no1 (configuration not stated),Percent Effect,30 µM,12.83%
c1ccc(-c2cc(CN3CCC(c4ccn[nH]4)CC3)on2)cc1,Percent Effect,"30 µM, 30.03 µM",56.61%
c1cc(C2CCN(Cc3nc(C4CC4)no3)CC2)[nH]n1,Percent Effect,"30.3 µM, […]",12.31%
O=C1NCCN1C1CCN(Cc2nc(-c3ccc(F)cc3)no2)CC1,Percent Effect,30 µM,36.95%
Cc1ccccc1-c1noc(CN2CCC(c3ccn[nH]3)CC2)n1,Percent Effect,"30.3 µM, […]",-17.93%
Cc1ccc(-c2noc(CN3CCC(c4ccn[nH]4)CC3)n2)cc1,Percent Effect,"30.3 µM, […]",12.54%
Fc1ccc(-c2noc(CN3CCC(c4cc[nH]n4)CC3)n2)cc1,Percent Effect,"30.3 µM, […]",54.52%
Cc1cccc(-c2noc(CN3CCC(c4ccn[nH]4)CC3)n2)c1,Percent Effect,"30.3 µM, […]",43.8%
CC(C)c1cc(C(=O)NCCc2nc(-c3ccncc3)n[nH]2)[nH]n1,Percent Effect,"30.3 µM, […]",-0.4105%
Cc1cc(SC(C)(C)C)ccc1NC(C)C(=O)NC(N)=O (configuration not stated),Percent Effect,"30.3 µM, […]",-16.97%
Cc1nc(C2CCCC2)sc1C(N)=O,Percent Effect,"30.3 µM, […]",-15.57%
Cc1cnn(CC2CCCN2c2ncnc3ccsc23)c1 (configuration not stated),Percent Effect,30 µM,46.26%
CCCNC(=O)COc1cccc(-c2nc(C(C)C)no2)c1,Percent Effect,"30.3 µM, […]",13.17%
CCC(Nc1nc(CCN)nc2ccccc12)c1cc(C)ccn1 (configuration not stated),Percent Effect,"30.3 µM, […]",19.32%
CCC(Nc1nc(CCN)nc2ccccc12)c1cccs1 (configuration not stated),Percent Effect,"30.3 µM, […]",67.47%
NCCc1nc(N[C@@H](CO)c2ccccc2)c2ccccc2n1,Percent Effect,"30.3 µM, […]",7.922%

# Reference: ChEMBL document CHEMBL3988442, “University of Dundee, Small-Polar-MMV Screening Library” (2021)
